# High-throughput results from PubChem.
# Most compounds without a hit are left out; they make up all but 3.6% or so of the library.
# HTT-AS act: Primary qHTS for Identification of Small Molecule Activators of Huntingtin-Antisense Promoter Activity. HEK293 HTT-AS promoter firefly luciferase reporter, 24 h; response scale: percent change from vehicle, -100% = no light. Potency, µM (top dose mostly 57.5 µM), without a hit: at the highest dose activity change, positive = activation, actives largely listed as activators. 48,000 tested, 0.24% active. AID 1508624, 2021; note: nearly all actives have a fitted effect of over 55% in size
#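 Quantitative HTS used concentration series of up to 57.5 uM final on HEK293 luciferase reporter cells, 24 h at 37 degrees C. Readout was Dual-Glo firefly luminescence.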
# pS6 MEF inh: Acumen qHTS Assay for Inhibitors of the mTORC1 Signaling Pathway in MEF (Tsc2-/-, p53-/-) Cells: Sytravon. Tsc2-/- p53-/- MEF, phospho-rpS6 immunofluorescence/PI, 24 h. Potency, µM (doses to about 38.3 µM), for inactives: top-dose activity change, negative = inhibition, hits mostly inhibitors. 44,000 tested, 0.78% active;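 note: plate controls were DMSO for no effect and rapamycin for full effect; nearly all actives have a fitted effect of over 50% in size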
#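 Readout is phospho-S6 Alexa 488 signal normalized to PI per well, reported as % active cells with thresholds set from rapamycin (7.5 nM) and DMSO controls. Cells: Tsc2-/-, p53-/- MEFs, 24 hrs compound at 37 C; PI cell number serves as viability.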
# PMP22 txn prim: Cell-based coincidence reporter assay to measure PMP22 gene transcription in S16 Pmp22-F2sN cells - Primary screen; S16 Pmp22-F2sN Schwann cells, FLuc/NLuc coincidence luminescence, 24 h; Potency, µM (top dose mostly 57.5 µM), for inactives: top-dose activity change, negative = inhibition, usual class: inhibitors; 43,000 tested, 2% active; AID 1508649, 2021; active = clear falling dose curves in both reporters; inconclusive = both reporters move, but less clearly or upward; inactive = either reporter flat; the % is the NLuc reporter signal; note: % is set by controls: 0 for no effect and ±100 for the full control effect
#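 Luminescent read-out of sequential FLuc and NLuc signals from a reporter embedded in the Pmp22 3' UTR of S16 Schwann cells, taken after 24 h compound exposure at 37C; compounds reducing both signals score as inhibitors of expression.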
# HTT promoter inh: Primary qHTS for Identification of Small Molecule Inhibitors of Huntingtin Promoter Activity; HEK293 HTT promoter firefly luciferase reporter, 24 h; Potency, µM (highest dose often 57.5 µM), inactives show at the top dose activity change, negative = inhibition, most hits filed as inhibitors; 48,000 tested, 0.93% active; note: nearly all actives have a fitted effect of over 50% in size
#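 HEK293 luciferase promoter-reporter cells (2,500/well) plated 24 h, then compounds added at up to 57.5 uM final for 24 h at 37 °C. Firefly luminescence by Dual-Glo, normalized to vehicle (0%) and zero RLU (-100%).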
# OvCa metastasis: Primary qHTS assay for Inhibitors of ovarian cancer metastasis using an organotypic tumor microenvironment (TME) model | SKOV3ip1-GFP adhesion/invasion on 3D omental model, fluorescence | Potency, µM (top dose mostly 45.8 µM), for the others: top-dose activity change, negative = inhibition, most hits filed as inhibitors | 46,000 tested, 0.1% active;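 note: plate controls were DMSO wells for no effect and tomatine positive control wells for full effect; nearly all actives have a fitted effect of over 65% in size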
#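 qHTS, 4-pt dose (0.36-46 umol/L); SKOV3ip1-GFP, 1,200 cells/well, no FBS; primary omental fibroblast/mesothelial co-culture 48 h pre-grown; 2 h RT + 16 h 37 C; PBS wash, 4% PFA; GFP count 488/509 nm.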
# S16 F2sN tox: Cell viability qHTS assay in S16 Pmp22-F2sN cells; S16 Pmp22-F2sN Schwann cells viability, CellTiter-Glo, 24 h; Potency, µM (highest dose often 57.5 µM), for the others: at the highest dose activity change, negative = cytotoxicity, usual class: cytotoxic; 43,000 tested, 0.48% active; AID 1508642, 2021; note: % is set by controls: 0 for no effect and ±100 for the full control effect; nearly all actives have a fitted effect of over 65% in size
#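 Viability was measured by CellTiter-Glo luminescence (15 min, room temperature). This followed 24 h at 37 °C of compound exposure (23 nL pin transfer) in S16 Pmp22-F2sN Schwann cells, 500-1,000 per well.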
# An asterisk follows results filed as active; i = inactive; ? = inconclusive; . = no result shown; ! = not active in a repeat; [ ] = remark or other dose. Unless noted, calls come from the whole dose curve; as a rule, active = well fitted curve in the direction sought with a large enough effect; inconclusive = small, poorly fitted or top-dose-only effect, or another doubt; inactive = no such curve, though single readings can be large; an effect the other way counts as inactive or inconclusive. Potency is the fitted concentration of half-maximal effect.
SMILES,HTT-AS act,pS6 MEF inh,PMP22 txn prim,HTT promoter inh,OvCa metastasis,S16 F2sN tox
Cc1ccc(CNC(=O)C(C)n2nc(C)c3sc4ccccc4c3c2=O)cc1 (configuration not stated),-23.6%,3.0%,-6.5%,-12.6%,7.5%,-21.1%
Cc1ccc(NC(=O)c2c(Nc3ccccc3C)sc(C(=O)c3ccccc3)c2N)cc1,-17.1%,-14.1%,?,?,3.9%,?
CC[C@H](C)n1cc(C)c2c(C(=O)NCc3c(C)cc(C)[nH]c3=O)cc(-c3ccc(N4CCNCC4)nc3)cc21,-2.9%,.,.,-3.8%,-18.8%,.
Cc1ccc(Cc2nc3ccccc3nc2SCC(=O)N2CCCCC2C)cc1 (configuration not stated),-44.4%,-13.5%,?,28.2µM*,29.7%,-22.4%
COCCNC(=O)C1CCN(C(=O)c2cc3sccc3n2Cc2ccc(Cl)cc2)CC1,-50.5%,1.5%,10µM*,?,i,?
Cc1ccccc1-c1nnc(C2CCN(S(=O)(=O)c3ccc(Cl)cc3)CC2)o1,-53.8%,0.4%,?,15.8µM*,-21.0%,?
Cc1ccc2nc(N3CCC(C(=O)NCc4ccc(F)cc4)CC3)[nH]c2c1,1.5%,7.8%,4.8%,15.2%,2.0%,19.4%
COc1ccc2c(c1)-c1nc(NC(=O)c3ccc(Cl)cc3)sc1CC2,-22.7%,-24.5%,?,-29.6%,-31.2%,7.3%
CC(C)(Cc1ccc2ccccc2c1)NC[C@@H](O)COc1cccc(Cl)c1C#N,4.3%,.,.,8.1%,?,.
NC1(Cc2ccc(Cl)cc2)CCN(c2ncnc3[nH]ccc23)CC1,-36.2%,.,.,?,7.8%,.
Cc1cc(Br)cc(C)c1NC(=O)c1cnc2ccccn2c1=O,28.2µM*,-1.0%,-70.8%,35.5%,4.4%,?
CCC[C@@H](NC(=O)[C@@H]1[C@H]2CCC[C@@H]2CN1C(=O)[C@@H](NC(=O)[C@@H](NC(=O)c1cnccn1)C1CCCCC1)C(C)(C)C)C(=O)C(=O)NC1CC1,-21.1%,.,.,?,-8.0%,.
COc1ccc(-c2n[nH]c3c2C(c2ccc(O)cc2)N(c2ccc(Br)cc2)C3=O)cc1 (configuration not stated),-60.4%,14.7µM*,?,?,-9.2%,?
O=C(NC1CCN(Cc2ccccc2)CC1)c1ccc(Cn2c(=O)c3ccccc3n(Cc3ccc(F)cc3)c2=O)cc1,-12.6%,3.29µM*,?,-23.6%,2.5%,?
CSc1ccc(C(=O)Nc2ccc(-c3nc4ccccc4s3)c(O)c2)cc1,-14.1%,-0.3%,-32.8%,-2.8%,-17.9%,1.5%
CC(C)c1c(C(=O)Nc2ccccc2)c(-c2ccccc2)c(-c2ccc(F)cc2)n1CC[C@H](O)C[C@@H](O)CC(=O)O,-12.9%,.,.,6.0%,-19.4%,.
Cc1ccc(/C=C/c2nc3ccccc3[nH]2)cc1,-71.5%,14.1%,?,-68.0%,?,15.8µM*
CC(=O)N1CCCc2cc(S(=O)(=O)N3CCC(C(=O)Nc4c(C)cccc4C)CC3)ccc21,-47.0%,0.8%,-12.8%,20µM*,2.0%,-1.3%
CC(C)(C)OC(=O)Nc1ccc(-c2cc(C(=O)NCCCCCCC(=O)NO)no2)cc1,-35.5%,.,.,-10.7%,1.6%,.
Oc1c(C(Nc2ccccn2)c2ccccc2F)ccc2cccnc12 (configuration not stated),-30.4%,?,?,?,0.8%,2µM*
O=C1CCCC2=C1C(c1[nH]ncc1Cl)N=C(Nc1nc3ccccc3o1)N2 (configuration not stated),-6.0%,.,.,2.7%,-8.4%,.
CSc1ccc(CCNc2ncnc3onc(C)c23)cc1,-79.2%,0.9%,2.24µM*,1µM*,4.2%,?
Cc1nn(-c2ccccc2)c2c1N(CCCC(=O)NCc1ccc(OC(C)C)cc1)C(=O)CS2,-43.0%,0.0%,?,14.1µM*,?,10µM*
Cc1cc(NC(=O)c2ccccc2F)ccc1-c1nc2ccccc2s1,0.891µM*,-6.5%,-2.7%,49.2%,2.6%,-2.0%
CCc1ccc(C(=O)CC2(O)C(=O)N(CCc3ccccc3)c3ccc(Cl)cc32)cc1 (configuration not stated),-48.6%,?,?,?,?,20µM*
SMILES,HTT-AS act,pS6 MEF inh,PMP22 txn prim,HTT promoter inh,OvCa metastasis,S16 F2sN tox
Cc1cccc2nc(-c3ccccn3)c(Nc3ccc(F)cc3)n12,-44.6%,-15.5%,12.7µM*,?,?,?
CCOc1ccccc1NC(=O)c1c(NCc2sccc2C)sc2c1CCC(C)C2 (configuration not stated),-21.9%,14.7µM*,?,-2.0%,i,7.2%
CSc1ccc(CCNC(=O)C(C)n2nc(C)c3sc4ccccc4c3c2=O)cc1 (configuration not stated),-12.1%,0.521µM*,2.8%,-5.4%,5.4%,3.8%
Cc1ccc(C(=O)Nc2cccc(C(F)(F)F)c2)cc1-c1ccc2nc(NCCN3CCOCC3)ncc2c1,-21.2%,.,.,?,?,.
CCOC(=O)c1ccc(N2C(=O)c3n[nH]c(-c4ccco4)c3C2c2ccc(OCC)cc2)cc1 (configuration not stated),-65.7%,13.1µM*,?,20µM*,?,?
COc1cc(OC)cc(-c2nc(-c3cccc(C)c3)no2)c1,11.2µM*,-3.0%,10.8%,60.8%,8.8%,5.6%
COc1ccccc1-c1cc(C(=O)Nc2cc(OC)c(OC)c(OC)c2)no1,-24.9%,?,3.77µM*,?,-25.7%,?
O=C(NCCCN1CCN(c2ccc(F)cc2)CC1)Nc1ccc(Cl)cc1,-25.6%,?,?,-23.9%,i,?
CCCc1ncc(C(=O)O)s1,2.3%,.,.,4.5%,.,.
CCN1CCN(c2cc(C)c3cc(NC(=O)/C=C/c4ccc(OCCC(C)C)cc4)ccc3n2)CC1,-12.0%,4.14µM*,?,-4.1%,-21.2%,?
